Results on 14 molecules are retold here after PubChem BioAssay (NCI).

Some test systems named below: NCI-H23 lung; NCI-H226 lung; NCI-H322M lung; HOP-62 NSCLC; NCI-H460 lung; HOP-92 NSCLC; NCI-H522 lung; A549/ATCC NSCLC; 786-0 renal; COLO 205 colon.
Common to all, as to test: NCI-60 one-dose screen, 48 h (100 = growth as untreated, 0 = no growth, -100 = all killed)
Common to all, as to conditions: 10 µM unless noted

Compounds without any hit were thinned out: in the full panel of roughly 83,000, 20% have a hit.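 In brief: 96-well plates, 48 h treatment, single concentration, percent growth endpoint.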 Unmarked numbers belong to inactive results. Active and inactive are the calls of the source. How the source made its calls: active means growth percent below 10; inactive means the rest.

In the case of `Nc1nc(-c2ccc(Cl)cc2)nc2c1sc(=S)n2-c1ccccc1`, the growth in the assay with NCI-H23 lung was 48.8%; in the assay with NCI-H226 lung it was 49.4%; in the assay on NCI-H322M lung, 45.7%; in the assay with HOP-62 NSCLC it was 28.9%; with NCI-H460 lung, 9.12% (active); in the assay with HOP-92 NSCLC, -19.3% (active). Moreover, the growth in the assay on NCI-H522 lung was 56.4%; in the assay on A549/ATCC NSCLC, 23.9%; in the assay with 786-0 renal, -52.9% (active); in the assay with COLO 205 colon it was 64.4%.
Turning to `OCCn1cc(-c2nc(-c3c[nH]c4ncccc34)cs2)c2cc(F)ccc21`, the growth with NCI-H23 lung was 76.2%; in the assay on NCI-H226 lung it was 48.4%; in the assay on NCI-H322M lung, 66.3%; in the assay on HOP-62 NSCLC, 71.9%; in the assay with NCI-H460 lung, 65.7%; in the assay with HOP-92 NSCLC, 52.3%. In addition, the growth in the assay with NCI-H522 lung is 45.5%; in the assay with A549/ATCC NSCLC it was 63%; in the assay with 786-0 renal, 81.9%; in the assay on COLO 205 colon, 66.4%.
Regarding `C=C1CC[C@@H]2[C@](C)(COC(C)=O)[C@H](OC(C)=O)CC[C@@]2(C)[C@@H]1CC(Nc1ccc(S(=O)(=O)Nc2ncccn2)cc1)C1=CCOC1=O` (stereo not given in full), the growth in the assay on NCI-H23 lung was 29.6%; in the assay with NCI-H226 lung it was -16.6% (active); in the assay on NCI-H322M lung it was 50.9%; with HOP-62 NSCLC it was 126%; in the assay on NCI-H460 lung it was 18.1%; in the assay on HOP-92 NSCLC, 56.3%. Besides, the growth is -67.7% (active) in the assay with NCI-H522 lung, 44.7% in the assay with A549/ATCC NSCLC, -10.1% (active) with 786-0 renal and -12.1% (active) in the assay with COLO 205 colon.
As to `N=C(N)c1ccc(-c2ccc(-c3ccccc3)o2)cc1`, the growth in the assay on NCI-H23 lung is 3.73% (active); in the assay with NCI-H226 lung, -26.4% (active); in the assay on NCI-H322M lung it was -37.8% (active); in the assay on HOP-62 NSCLC, -50.7% (active); in the assay on NCI-H460 lung, -73.1% (active); in the assay on HOP-92 NSCLC it was -59.5% (active). In addition, the growth with NCI-H522 lung is -82.6% (active); in the assay on A549/ATCC NSCLC, -30.1% (active); in the assay with 786-0 renal, -86% (active); in the assay with COLO 205 colon it was -87.7% (active).
For the molecule `Cc1nc2sc(C(=O)Nc3cccc(Br)c3)c(N)c2cc1C(O)c1ccccc1` (stereo not given), the growth is 25.1% in the assay with NCI-H23 lung; 61.7% with NCI-H226 lung; 61% in the assay on NCI-H322M lung; 47.5% with HOP-62 NSCLC; 4.9% (active) in the assay with NCI-H460 lung; 76.3% in the assay on HOP-92 NSCLC. The growth is 9.66% (active) with NCI-H522 lung, 20.4% with A549/ATCC NSCLC, 36.2% in the assay with 786-0 renal and 16.6% in the assay on COLO 205 colon.
`O=C(Nc1nc2cc(C(=O)N3CCN(C(c4ccccc4)c4ccccc4)CC3)ccc2o1)c1ccc(NC2CCCCC2)c([N+](=O)[O-])c1`: the growth with NCI-H23 lung was 69.5%; in the assay on NCI-H226 lung, 65.1%; in the assay on NCI-H322M lung, 59.4%; in the assay on HOP-62 NSCLC, 47.4%; in the assay with NCI-H460 lung, 46.8%; in the assay on HOP-92 NSCLC it was 73.3%. Also, the growth was 64.2% in the assay with NCI-H522 lung, 56.1% with A549/ATCC NSCLC, 53.6% in the assay with 786-0 renal and 79.7% in the assay with COLO 205 colon.
As for `COc1cc2c(cc1OC)C(C)N(S(N)(=O)=O)CC2` (stereo not given), the growth with NCI-H23 lung is 87.1%; in the assay on NCI-H226 lung it was 78.8%; with NCI-H322M lung, 105%; in the assay on HOP-62 NSCLC, 80.2%; in the assay with NCI-H460 lung it was 111%; in the assay on HOP-92 NSCLC, 98.6%. The growth was 98.4% in the assay on NCI-H522 lung, 101% with A549/ATCC NSCLC, 89.3% with 786-0 renal and 111% with COLO 205 colon.
Consider `CN(c1cc2ncc(=O)[nH]c2cc1NC(N)=NCc1ccc(Cl)cc1)C1CCCCC1`, for which the growth was 88.1% in the assay with NCI-H23 lung; 72.8% in the assay with NCI-H226 lung; 84.5% in the assay on NCI-H322M lung; 80.8% in the assay with HOP-62 NSCLC; 40.3% in the assay with NCI-H460 lung; 28% with HOP-92 NSCLC. Moreover, the growth was 30.5% in the assay on NCI-H522 lung, 89.3% in the assay on A549/ATCC NSCLC, 68.5% in the assay with 786-0 renal and -63.6% (active) in the assay on COLO 205 colon.
`Cn1ccnc1C(=O)/C=C/c1ccc(C(=O)Nc2ccc(Cl)cc2)cc1`: the growth in the assay with NCI-H23 lung was -18.7% (active); in the assay with NCI-H226 lung it was 16.8%; with NCI-H322M lung, 0.414% (active); with HOP-62 NSCLC it was -4.38% (active); with NCI-H460 lung it was -28.7% (active); in the assay on HOP-92 NSCLC it was 17%. The growth with NCI-H522 lung is -5.14% (active); in the assay with A549/ATCC NSCLC it was 6.96% (active); in the assay with 786-0 renal, -78.8% (active); with COLO 205 colon, 1.1% (active).
On to `Nc1ncc(-c2ccc3ncnc(Nc4cccc(Cl)c4)c3c2)cn1`, for which the growth with NCI-H23 lung is 58.9%; in the assay with NCI-H226 lung it was 51.3%; with NCI-H322M lung it was 4.75% (active); in the assay with HOP-62 NSCLC, 37.8%; in the assay on NCI-H460 lung it was 54.8%; with HOP-92 NSCLC, 11.8%. The growth in the assay on NCI-H522 lung was 3.25% (active); in the assay on A549/ATCC NSCLC, 35.1%; with 786-0 renal, 40.8%; with COLO 205 colon, 51.2%.
Regarding `NC(=O)c1ccc(-c2c3ccccc3cc3c2ccc2ccccc23)cc1`, the growth in the assay on NCI-H23 lung is 70.7%; in the assay with NCI-H226 lung, 65.6%; in the assay on NCI-H322M lung it was 80.1%; in the assay with HOP-62 NSCLC, 65.7%; in the assay on NCI-H460 lung, 29.9%; with HOP-92 NSCLC it was 76.4%. Besides, the growth in the assay on NCI-H522 lung was -20.6% (active); in the assay with A549/ATCC NSCLC, 63.1%; in the assay on 786-0 renal, 52.4%; with COLO 205 colon, 52.5%.
Consider `COc1ccc(/C=C/C(=O)c2ccc(Nc3ccnc4cc(Cl)ccc34)cc2)cc1`, for which the growth with NCI-H23 lung was 76.2%; in the assay on NCI-H226 lung, 123%; with NCI-H322M lung it was 131%; in the assay on HOP-62 NSCLC, 72.3%; with NCI-H460 lung it was 101%; with HOP-92 NSCLC, 37.9%. Further, the growth with NCI-H522 lung was 73.3%; in the assay with A549/ATCC NSCLC, 103%; with 786-0 renal, 72.8%; with COLO 205 colon, 117%.
Consider `N#Cc1ccc2c(c1)C(=O)c1c-2n(CCCN)c(=O)c2cc([N+](=O)[O-])ccc12`, for which the growth with NCI-H23 lung was -57.6% (active); with NCI-H226 lung it was -71.6% (active); in the assay on NCI-H322M lung it was -81.5% (active); with HOP-62 NSCLC it was -89.5% (active); in the assay on NCI-H460 lung it was -100% (active); with HOP-92 NSCLC, -2.3% (active). In addition, the growth in the assay with NCI-H522 lung is -72.2% (active); with A549/ATCC NSCLC, -100% (active); in the assay on 786-0 renal it was -90% (active); in the assay with COLO 205 colon, -100% (active).
Regarding `CSc1nnc(-c2cc3c([nH]c4ccccc43)c(-c3cccc(O)c3)n2)n1-c1ccccc1`, the growth with NCI-H23 lung is 55.1%; in the assay with NCI-H226 lung, 51.6%; with NCI-H322M lung, 43.3%; in the assay with HOP-62 NSCLC it was 47.6%; in the assay on NCI-H460 lung, 12.1%; in the assay with HOP-92 NSCLC it was 48.7%. Besides, the growth in the assay with NCI-H522 lung is -15% (active); with A549/ATCC NSCLC, 46.1%; with 786-0 renal it was 24.1%; in the assay with COLO 205 colon, 85.3%.
